Screening results as filed in PubChem.
Shown are actives, neighbours in structure and some others; about 14% of the full set was active somewhere.
Pf growth 96h = P. falciparum growth inhibition at 96 hour, primary screen for plastid delayed-death inhibitors; P. falciparum luciferase reporter growth, 96 h; Potency, µM (highest dose often 28.7 µM), most hits filed as inhibitors; 320,000 tested, 6.9% active
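P. falciparum expressing integrated firefly luciferase, in erythrocytes at 2% hematocrit, 0.05% parasitemia, incubated with compounds 96 h at 37 C, 5% CO2. Growth inhibition read as loss of luminescence; two-generation exposure targets delayed-death apicoplast inhibitors.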
HCV inh = inhibitors of hepatitis C virus infection | 340,000 tested, 3.4% active | Potency, µM (titrated, usually from 41.8 µM), most hits filed as inhibitors | Huh7.5.1 HCVcc-Cre infection, luciferase reporter, 44 h | AID 651820
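Whole-lifecycle infectious HCVcc-Cre system; cells 1,000/well, compound then virus (~0.5 moi) added 4 h after plating, 44 h culture. Luciferase read 15 sec following 15 min substrate incubation, room temp.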
MARV entry inh = inhibitors of Marburg virus binding or cell entry. Potency, µM (highest dose often 37.8 µM), actives largely listed as inhibitors. Marburg virus pseudotyped entry inhibition, cell reporter. 300,000 tested, 1.8% active; calls by dose curve; tested in HEK293 cells
HCMV inh = human cytomegalovirus inhibition; HFF cells, HCMV-luciferase reporter, 72 h; hits give low values; 410,000 tested, 4.5% active; activity change, negative = inhibition, % at 57.5 µM; AID 1259415; in the data active = activity change below about -60%; inconclusive = no clear call, values can overlap the other calls; inactive = above about -39%
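Inhibition of viral replication was scored as loss of reporter luminescence in HFFs infected with HCMV-luciferase (MOI 1 PFU/cell) for 72 h; compounds tested at 2 doses, normalized to buffer and Salinomycin controls.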
Pf growth 48h = inhibits P. falciparum growth in the first generation, 48 h; P. falciparum luciferase growth in erythrocytes, 48 h; Potency, µM (top dose mostly 28.7 µM), actives largely listed as inhibitors; AID 504832; 310,000 tested, 5.9% active
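Luciferase-expressing P. falciparum in infected erythrocytes (2% hematocrit, 0.1% parasitemia final) in RPMI 1640/0.5% Albumax were exposed to compound for 48 hours at 37 C, 5% CO2; growth read as luminescence.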
Lassa entry inh = Lassa virus entry inhibition; Lassa virus pseudotype entry inhibition, cell reporter; Potency, µM (top dose mostly 37.9 µM), most hits filed as inhibitors; 300,000 tested, 1.2% active; AID 540256; calls by dose curve; tested in HEK293 cells; also: nearly all actives have a fitted effect of over 50% in size
Each line names hits and unclear results; the compound was inactive in the other large screens. Unless noted, calls follow the shape of the dose curve; as a rule, active = well fitted inhibition curve with a large enough effect; inconclusive = small, poorly fitted or top-dose-only effect, or another doubt; inactive = no such curve, though single readings can be large or run the other way.

CCOc1ccc(N2C(=O)CC(N3CCN(c4ccc(Cl)cc4)CC3)C2=O)cc1 (stereo not given)	Pf growth 96h 3.3µM (no result: MARV entry inh, Lassa entry inh)
COc1cc2c(cc1OC)C(c1cc3cccc(C)c3[nH]c1=O)N(C(=O)c1ccco1)CC2 (stereo not given)	Pf growth 48h 11.7µM (no result: HCV inh, MARV entry inh, Lassa entry inh)
COc1ccc(-n2c(SCC(=O)Nc3nccs3)nc3c(c2=O)SC(C)C3)cc1 (stereo not given)	Pf growth 96h 1µM, Pf growth 48h 1.7µM
CC1(C)OC(=O)C2=C(C[C@@H](C3CC3)O[C@@H]2C2CC2)O1	none (no result: Pf growth 96h, HCV inh, MARV entry inh, Pf growth 48h, Lassa entry inh)
CC1CCCCN1CCNC(=O)c1ccc2c(=O)n(CCc3ccccc3)c(=O)[nH]c2c1 (stereo not given)	HCV inh 11µM, MARV entry inh inconclusive, Lassa entry inh inconclusive
COc1cc(OC)c(NC(=O)Cn2c(=O)oc3cc(S(=O)(=O)N4CCCC4)ccc32)cc1Cl	Lassa entry inh inconclusive (no result: Pf growth 96h, HCV inh, MARV entry inh, Pf growth 48h)
Ic1ccccc1CNC1C2CCN(CC2)C1C(c1ccccc1)c1ccccc1 (stereo not given)	MARV entry inh 4.6µM, Lassa entry inh 6.5µM (no result: Pf growth 96h, HCV inh, HCMV inh, Pf growth 48h)
COc1ccc(CNC(=O)N2CCN(C(=O)c3ccccc3)CC2)cc1	MARV entry inh inconclusive
O=S(=O)(Nn1c(O)c(C=C2N=c3ccccc3=N2)sc1=S)c1ccccc1	none (no result: MARV entry inh, Lassa entry inh)
Cc1ccc(-c2onc(C)c2C)cc1S(=O)(=O)N1CCC(C)CC1	HCMV inh inconclusive (no result: Pf growth 96h, HCV inh, MARV entry inh, Pf growth 48h)
Cc1onc(-c2c(Cl)cccc2Cl)c1C(=O)N1C(C)CCCC1C (stereo not given)	none (no result: Pf growth 96h, Pf growth 48h)
CCNC(=S)NCCN1CCCCC1	Pf growth 96h 12µM (no result: Pf growth 48h)
O=C(ONC1=NCCCCC1)c1ccc(Cl)cc1	HCV inh 2.5µM, MARV entry inh inconclusive, Pf growth 48h inconclusive, Lassa entry inh inconclusive (no result: Pf growth 96h)
Cc1ccc2nc3n(c(=O)c2c1)-c1ccccc1C(=O)NC3CC(C)C (stereo not given)	none (no result: Pf growth 96h, HCV inh, MARV entry inh, Pf growth 48h, Lassa entry inh)
Cc1ccc(-n2[nH]c(C)c(/C=N/NC(=O)c3ccc([N+](=O)[O-])cc3)c2=O)c(C)c1	Pf growth 48h inconclusive (no result: HCV inh, MARV entry inh, Lassa entry inh)
CC1OC(OC2C=C3CCC4C(CCC5(C)C(c6ccc(=O)oc6)CCC45O)C3(C)CC2)C(O)C(OC2OC(CO)C(O)C(O)C2O)C1O (stereo not given)	HCV inh 16µM, MARV entry inh inconclusive, HCMV inh -97, Lassa entry inh inconclusive (no result: Pf growth 96h, Pf growth 48h)
Cc1ccc(NC(=O)CS(=O)CC(=O)N(c2ccccc2F)C(C)C(=O)NC2CCCC2)cc1 (stereo not given)	MARV entry inh inconclusive, Lassa entry inh inconclusive
CC(=O)Nc1ccc(C(F)(F)F)cc1Cl	none
CCn1c(SCc2ccccc2Cl)nc(=O)c2c(C(=O)OC)cc(C3CC3)nc21	none (no result: Pf growth 96h, HCV inh, MARV entry inh, Pf growth 48h)
COCCNC(=O)Cn1nc(C(F)(F)F)c(Br)c1C	none
COc1ccccc1N1C(N)=NC(N)=NC1(C)C	Pf growth 48h inconclusive
O=C(Nc1ccc(F)cc1)N[C@H]1CC[C@H](CCNS(=O)(=O)c2cccc(Cl)c2)O[C@@H]1CO	none (no result: Pf growth 96h, HCV inh, MARV entry inh, Pf growth 48h, Lassa entry inh)
COc1ccc(Cl)cc1NC(=O)NC1CCCCC1	HCV inh inconclusive (no result: Pf growth 48h)
COc1cc(OC)c(NC(=O)c2nnn(Cc3ccc(C)cc3)c2N)cc1Cl	MARV entry inh inconclusive (no result: Pf growth 96h, HCV inh, Pf growth 48h)
COC1CCC(c2nnsc2N2C(=O)C3=C(CCCC3)C2=O)CC1 (stereo not given)	none (no result: Pf growth 96h, HCV inh, HCMV inh, Pf growth 48h, Lassa entry inh)
CN(C)CCCNc1nc2sc3c(c2c(=O)n1CCc1ccccc1)CCCCC3	Pf growth 96h 4.1µM, HCV inh inconclusive, MARV entry inh 7.1µM, HCMV inh inconclusive, Pf growth 48h 6.6µM, Lassa entry inh inconclusive
CCC(C)NC(=O)C1CCC(=O)N(c2ccc3c(c2)OCO3)C1c1ccc(OC)cc1 (stereo not given)	Pf growth 96h inconclusive, HCMV inh -62.1 (no result: MARV entry inh, Lassa entry inh)
O=C(c1ccc(Cl)c(Cl)c1)N1CCC(=O)N(C(CO)Cc2ccccc2)CC1 (stereo not given)	none (no result: Pf growth 96h, MARV entry inh, Pf growth 48h, Lassa entry inh)
CCOc1ccc(NC(=O)CS(=O)(=O)Cc2nc(-c3ccc(C)cc3)oc2C)cc1	none (no result: Pf growth 96h, HCV inh, Pf growth 48h)
COc1cc2c(cc1NC(=O)c1ccc3c(c1)OCO3)oc1ccccc12	HCV inh 14µM, MARV entry inh inconclusive, Lassa entry inh inconclusive
CCN(CC)S(=O)(=O)c1cccc(NC(=O)CN2C(=O)NC3(CCOc4ccccc43)C2=O)c1 (stereo not given)	Pf growth 96h inconclusive
Cc1nc2ccccn2c1C(=O)/C=C/c1cccc([N+](=O)[O-])c1	Pf growth 96h inconclusive, HCMV inh -101.0, Pf growth 48h inconclusive (no result: MARV entry inh, Lassa entry inh)
COc1ccc(C(=O)Nc2nc3ccccc3n2CCOc2ccc(Cl)cc2)cc1	none (no result: Pf growth 96h, HCV inh, Pf growth 48h)
CC(C)(C)c1csc(NC(=O)CSc2nc3ccccc3c(=O)[nH]2)n1	HCMV inh -107
